ADAM17 inh: ADAM17 inhibition, QFRET primary screen; 370,000 compounds, 0.83% hits; P78536; inhibition, % at 6.95 µM; recombinant ADAM17, EDANS/DABCYL FRET peptide cleavage;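 active means inhibition above the mean of compounds lying between control limits plus 3 SD, set per campaign, cut at about 8.5% in these data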
KLK7 zymogen act: activators of human kallikrein-7 zymogen; P49862; purified proKLK7, EDANS-DABCYL substrate fluorescence; 100% is mature enzyme control, 0% vehicle; 370,000 compounds, 0.9% hits; activation, % at 7 µM;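 active means activation above the mean of all tested compounds plus 3 SD, computed per campaign excluding outliers beyond control limits, cut at about 13% in these data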
ADAM10 inh: inhibits human ADAM10. AID 720582. 370,000 compounds, 0.62% hits. O14672. inhibition, % at 7 µM. recombinant ADAM10, EDANS/DABCYL FRET peptide cleavage, 3 h;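 active means inhibition above a per-campaign cutoff equal to the mean of compounds falling between control-based bounds plus 3 SD, cut at about 20% in these data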
Target sequence (O14672 214-748 limits assumed): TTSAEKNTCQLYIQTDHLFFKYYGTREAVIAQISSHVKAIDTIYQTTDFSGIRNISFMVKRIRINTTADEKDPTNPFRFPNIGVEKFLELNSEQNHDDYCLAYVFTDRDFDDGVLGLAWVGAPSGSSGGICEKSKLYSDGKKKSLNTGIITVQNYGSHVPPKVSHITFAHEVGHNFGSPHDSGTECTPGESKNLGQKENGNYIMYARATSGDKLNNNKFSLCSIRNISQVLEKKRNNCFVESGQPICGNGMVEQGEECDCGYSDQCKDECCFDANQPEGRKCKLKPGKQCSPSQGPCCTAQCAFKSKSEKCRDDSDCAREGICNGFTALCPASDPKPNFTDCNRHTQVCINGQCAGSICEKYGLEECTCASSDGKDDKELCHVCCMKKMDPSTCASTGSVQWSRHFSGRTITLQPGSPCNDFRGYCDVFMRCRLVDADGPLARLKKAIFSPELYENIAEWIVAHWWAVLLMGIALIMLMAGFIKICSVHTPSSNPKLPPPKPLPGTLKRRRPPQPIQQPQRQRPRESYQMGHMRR
FGF22 binding: FGF22 (human) thermal shift binding. 340,000 compounds, 1.5% hits. Q9HCT0. AID 651658. activity (Tm shift, normalised), % at 9.99 µM. recombinant FGF22 thermal shift, SYPRO orange fluorescence; percent of sucrose octasulfate shift, DMSO zero;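 active means mean Tm shift, scaled 0 neutral to 100 positive control, at about 1.3% or above, every replicate too, limit read from the data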
Target sequence (Q9HCT0 whole entry, looked up): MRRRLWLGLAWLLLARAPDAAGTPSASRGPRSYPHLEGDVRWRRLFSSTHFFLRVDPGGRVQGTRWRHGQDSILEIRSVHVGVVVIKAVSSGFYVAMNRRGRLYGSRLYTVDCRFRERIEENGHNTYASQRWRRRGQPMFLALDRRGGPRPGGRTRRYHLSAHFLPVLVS
Ecoli rRNA inh: selective bacterial rRNA inhibition in E. coli | GFP signal change (wild-type ribosome), % (no concentration beside the values) | 350,000 compounds, 1.6% hits | E. coli WT GFP vs humanized-ribosome RFP mutants, fluorescence, 24 h; stronger effect = lower value; DMSO median 0, no signal -100;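 active means significant combined selectivity score with lowered wild-type GFP, culture density cut under 30%, mutant RFP and density less affected; inactive means any of these conditions unmet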
ADAM10 counter: counter-screen for ADAM17 exosite inhibitors: inhibitors of human ADAM10. inhibition, % at 6.95 µM. recombinant ADAM10, EDANS/DABCYL FRET peptide cleavage, 3 h. AID 743256. shares compounds with ADAM17 inh. 2,900 compounds, 47% hits;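 active means mean inhibition over the triplicate runs exceeds the activity threshold set in the earlier primary screen, cut at about 20% in these data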
ADAM17 confirm: human ADAM17 inhibition, confirmation; shares compounds with ADAM17 inh; recombinant ADAM17, EDANS/DABCYL QFRET peptide cleavage; inhibition, % at 6.95 µM; 2,900 compounds, 65% hits; AID 743257;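 active means mean inhibition across replicates above the hit cutoff set in the primary screen, cut at about 8.5% in these data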
Large screens that a line does not name were inactive (follow-up assays come after a bar, where shown). Shown are actives, neighbours in structure and some others; about 3.8% of the full set was active somewhere.

C[C@H](CO)N1C[C@H](C)[C@H](CN(C)S(=O)(=O)c2ccc(F)cc2)Oc2ccc(NC(=O)Cn3cnnn3)cc2CC1=O	none (no result: ADAM17 inh, KLK7 zymogen act, ADAM10 inh)
Cc1c(C(=O)NC(=S)Nc2ccc(NC(=O)c3cccs3)cc2)cccc1[N+](=O)[O-]	ADAM17 inh 12 (no result: FGF22 binding, Ecoli rRNA inh) | ADAM10 counter 29 | ADAM17 confirm 20
Cc1c(NC(=O)c2cc3c(=O)n4ccccc4nc3s2)c(=O)n(-c2ccccc2)n1C	none
O=C(C1CCCC1)N1CC(=O)N2[C@H](CO)[C@H](c3ccc(-c4cccnc4)cc3)[C@H]2C1	none (no result: ADAM17 inh, KLK7 zymogen act, ADAM10 inh, FGF22 binding)
O=C(NC(Cc1c[nH]c2ccccc12)C(=O)O)c1ccc(F)cc1 (centres undefined)	none
CC(=O)N1CCc2cc([N+](=O)[O-])ccc21	none
O=C(CCn1c2c(c3ccccc31)CCCC2)NNC(=O)c1ccc([N+](=O)[O-])cc1	ADAM17 inh 11 (no result: Ecoli rRNA inh) | ADAM10 counter inactive | ADAM17 confirm 9.9
c1ccc2oc(SCc3cn4ccsc4n3)nc2c1	ADAM17 inh 9.2 (no result: FGF22 binding, Ecoli rRNA inh) | ADAM10 counter inactive | ADAM17 confirm inactive
CCc1ccc(N2CC(C)Cn3c2nc2c3c(=O)n(CCN3CCOCC3)c(=O)n2C)cc1 (centres undefined)	ADAM17 inh 9.1 (no result: FGF22 binding, Ecoli rRNA inh) | ADAM10 counter inactive | ADAM17 confirm inactive
O=C(NCC1CC1(Cl)Cl)Nc1ccc(Cl)c(Cl)c1 (centres undefined)	ADAM17 inh 9.5 | ADAM10 counter 32 | ADAM17 confirm 15
CCc1ccc(OCC2c3cc(OC)c(OC)cc3CCN2C(=S)NCCOC)cc1 (centres undefined)	ADAM17 inh 10 | ADAM10 counter 39 | ADAM17 confirm 21
COC(=O)C1=C(C)N(Cc2ccc(C(F)(F)F)cc2)C(=NCc2ccc3c(c2)OCO3)NC1c1ccccc1 (centres undefined)	ADAM17 inh 9.6 | ADAM10 counter inactive | ADAM17 confirm inactive
COc1ccccc1N1CCN(c2nc(N)c(C#N)c(CC#N)c2C#N)CC1	ADAM17 inh 20.1 (no result: FGF22 binding, Ecoli rRNA inh) | ADAM10 counter inactive | ADAM17 confirm 10.6
O=C(C[C@H]1CC[C@H]2[C@@H](COC[C@H](O)CN2Cc2cccc(F)c2)O1)NCc1cccc(F)c1	none (no result: ADAM17 inh, KLK7 zymogen act, ADAM10 inh)
C=CCn1c(CSc2nnc(-c3ccccc3)n2C)n[nH]c1=S	none
COc1ccc2c3c([nH]c2c1)[C@@H](CO)N(Cc1ccccn1)CC31CN(C(C)=O)C1	none (no result: ADAM17 inh, KLK7 zymogen act, ADAM10 inh, FGF22 binding)
COc1ccc2c3c(n(C)c2c1)[C@@H](CO)N(C)CC31CCN(C(=O)Nc2c(C)noc2C)CC1	none (no result: ADAM17 inh, KLK7 zymogen act, ADAM10 inh)
C/C(=N\NC(=O)c1cccc(O)c1)c1cccc(NC(=O)c2ccc(F)cc2)c1	none
C=CCSC1=C(C#N)C(c2ccccc2Cl)C(C(=O)c2cccs2)C(O)(C(F)(F)F)N1 (centres undefined)	ADAM17 inh 8.6 | ADAM10 counter inactive | ADAM17 confirm inactive
Cc1ccc(S(=O)(=O)N(C)C[C@H]2OCCCC[C@@H](C)Oc3ccc(NC(=O)Nc4cccc5ccccc45)cc3C(=O)N([C@H](C)CO)C[C@@H]2C)cc1	none (no result: ADAM17 inh, KLK7 zymogen act, ADAM10 inh)
Cc1ccccc1S(=O)(=O)NCC[C@H]1CC[C@@H](NC(=O)C2CCOCC2)[C@H](CO)O1	none (no result: ADAM17 inh, KLK7 zymogen act, ADAM10 inh)
CCNC(=O)NC(=O)CSc1ccccc1F	none (no result: FGF22 binding, Ecoli rRNA inh)
COC(=O)c1cccc(NC(=O)c2cc3ccccc3o2)c1	none
O=C(CN1C(=O)C(c2ccc(F)cc2)=NC12CCCC2)Nc1ccc(F)cc1	none
CN(C)c1ccc(CN(CC2CCCO2)C(=O)c2cc3ccccc3o2)cc1 (centres undefined)	none
CC=Cc1ccc2n(c1=O)C[C@H]1[C@H](CO)[C@@H](C(=O)N(C)C)N(CCC)[C@@H]21 (mixture of isomers)	none (no result: ADAM17 inh, KLK7 zymogen act, ADAM10 inh, FGF22 binding)
C=CC[C@]1(C(=O)N(C)C)N=C(c2ccc(OCCCO)cc2)O[C@H]1c1ccccc1	none (no result: ADAM17 inh, KLK7 zymogen act, ADAM10 inh, Ecoli rRNA inh)
O=C(NC(Nc1ncc(S(=O)(=O)c2ccc([N+](=O)[O-])cc2)s1)(C(F)(F)F)C(F)(F)F)c1ccc(Cl)cc1	ADAM17 inh 12 (no result: FGF22 binding, Ecoli rRNA inh) | ADAM10 counter 41 | ADAM17 confirm 17
Cc1ccccc1-c1nn(-c2ccc(F)cc2F)cc1CNCC(C)O (centres undefined)	none
Cc1noc(C)c1S(=O)(=O)N(C)C[C@@H]1OCCCC[C@H](C)Oc2ccc(NC(=O)NC(C)C)cc2C(=O)N([C@H](C)CO)C[C@H]1C	none (no result: ADAM17 inh, KLK7 zymogen act, ADAM10 inh)
O=C(/C=C/Nc1ccccc1O)c1ccco1	none
CNC[C@@H]1OCCCC[C@H](C)Oc2ccc(NS(=O)(=O)c3ccc(OC)cc3)cc2C(=O)N([C@H](C)CO)C[C@@H]1C	none (no result: ADAM17 inh, KLK7 zymogen act, ADAM10 inh, FGF22 binding)
O/N=C(\c1ccc(Cl)cc1Cl)c1ncc(C(F)(F)F)cc1Cl	ADAM17 inh 12 (no result: FGF22 binding, Ecoli rRNA inh) | ADAM10 counter 29 | ADAM17 confirm 13
O=S(=O)(NCCc1ccc(F)cc1)c1cc(C(F)(F)F)ccc1Br	ADAM17 inh 9.9 | ADAM10 counter 22.1 | ADAM17 confirm 11.4
CCCC[C@@H]1CNCCN1CCc1cc(C(F)(F)F)cc(C(F)(F)F)c1	ADAM17 inh 9.0 | ADAM10 counter inactive | ADAM17 confirm inactive
CCC(C)c1ccccc1NC(=O)COC(=O)c1ccc2[nH]c3c(c2c1)CCCC3 (centres undefined)	ADAM17 inh 10.5 (no result: FGF22 binding, Ecoli rRNA inh) | ADAM10 counter inactive | ADAM17 confirm inactive
O=C(O)c1ccc2c(c1)N(Cc1cccc(F)c1)C(=O)CS2	ADAM17 inh 8.9 | ADAM10 counter inactive | ADAM17 confirm inactive
CN1C(=O)c2cc(NS(=O)(=O)c3ccc(Cl)cc3)ccc2OC[C@@H]2O[C@@H](CC(=O)N3CCc4ccccc4C3)CC[C@H]21	none (no result: ADAM17 inh, KLK7 zymogen act, ADAM10 inh, FGF22 binding)
CCN(CC)c1ccc(S(=O)(=O)N2CCOCC2)cc1NC(=O)COC(=O)/C=C/c1ccccc1	ADAM17 inh 8.8 | ADAM10 counter inactive | ADAM17 confirm 10.8
CC(=O)Oc1ccc(N(C(C)=O)S(=O)(=O)c2ccccc2)c2ccccc12	none
Cc1c(C(=O)N(Cc2ccc(N(C)C)cc2)CC2CCCO2)oc2ccccc12 (centres undefined)	ADAM17 inh 10.0 | ADAM10 counter inactive | ADAM17 confirm inactive
